# Experimental data as given in PubChem BioAssay (NCATS).
# Records with an inconclusive call do not appear. Activity calls are given as the source filed them. The call rests on the fitted dose curve; in most records, active means well fitted inhibition curve with a large enough effect; inconclusive means small, poorly fitted or top-dose-only effect; inactive means no such curve, though single readings can be large or run the other way.
# Molecular target: Aldehyde dehydrogenase 1A1 (Homo sapiens) (UniProt P00352)
# Assay: qHTS for Inhibitors of the Aldehyde Dehydrogenase Family (ALDH1A1) Confirmatory screens (AID 2061316); further: nearly all actives have a fitted effect of over 65% in size
# Settings: ALDH inhibition qHTS; series mostly up to 47.3 µM
# Potency means the concentration at half of the fitted maximal effect.
row,SMILES,Potency
1,Cc1ccc(OCCn2c3c(c4ccccc42)CN(C(=O)C2CCCCC2)CC3)cc1,2.01 µM (active)
2,Cc1cc(-c2nnc3n2CCCCC3)c(C)n1-c1cccc2ccccc12,12.7 µM (active)
3,Cc1csc(CN(C)c2ncnc3ccc(-c4ccc5c(c4)OCO5)cc23)n1,12.7 µM (active)
4,C=C1[C@@H](OC(C)=O)CC[C@@]2(C)[C@@H](OC(C)=O)[C@H](OC(C)=O)C3=C(C)C[C@H](OC(=O)C(C)CC)[C@@H]([C@@H](OC(C)=O)[C@H]12)C3(C)C (stereo partly specified),inactive
5,O=C([C@@H]1CCCN(c2ccc3[nH]c(C4(n5cc(Cl)cn5)CC4)nc3n2)C1)N1CCCC1,inactive
6,Cc1ccc(CN(C)c2ncnc3ccc(-c4ccc(C#N)n4C)cc23)o1,12.7 µM (active)
7,O=C1Nc2ccccc2/C1=C/c1cccc(C(=O)O)c1,inactive
8,Nc1ccc(Nc2cc(O)c3ncccc3c2)cc1,14.2 µM (active)
9,NC(=O)C1CCN(c2nccc(-c3ccc4c(c3)OCCCO4)n2)CC1,11.3 µM (active)
10,NC(=O)C1CCN(c2nc(-c3cc4ccccc4o3)cs2)CC1,6.34 µM (active)
11,N#Cc1cccnc1SC1=NS(=O)(=O)c2ccccc21,0.0712 µM (active)
12,N#Cc1cnc(NS(=O)(=O)c2ccc(NC(=O)Cc3ccc(Cl)c(Cl)c3)cc2)s1,inactive
13,O=c1[nH]c(CN2CCOCC2)nc2sc3c(c12)CCCC3,inactive
14,Cc1ccc(CN(C)c2ccc(N3CCN(C)CC3)cc2)cc1,2.01 µM (active)
15,O=C(OCC#CCSc1nnc(-c2cccc3ccccc23)o1)c1ccncc1,inactive
16,CN(C)[C@H]1CCN(c2cccc(Nc3nn4c(=O)c5ccccc5nc4s3)c2)C1,5.04 µM (active)
